# Laboratory results as given in the supplement of paper PMC10037445.
# Whole data set: some 2,900 compounds, median “NF-kB SEAP reporter activity, fold change vs agonist alone” near 0.99, cut for the highest 2% near 2.6. Shown is part of a subset that was picked to be rich in the highest values.
# Legend:
# RAW-Dual [1] = assay: NF-kB SEAP reporter activity, fold change vs agonist alone; cytotoxicity flag (confluency mask): not cytotoxic; higher = enhanced NF-kB activity
# Outline: (§1)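 Library stock was pin-tooled at 50 nL into 384-well plates of RAW-Dual macrophages (50,000 cells/well, DMEM), followed 1 h later by a PRR agonist, and the cells were kept at 37 °C, 5% CO2. Supernatant collected after 20 hours was read for IRF by QuantiLuc luminescence and for NF-κB by QuantiBlue absorbance at 620 nm. Reporter activity is fold change over agonist-alone wells, and a well counted as cytotoxic when its IncuCyte confluency was below 70% of agonist controls in both mask sets.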
# RAW-Dual [2] = assay: NF-kB SEAP reporter activity, fold change vs agonist alone; higher = enhanced NF-kB activity; details: cytotoxicity flag (confluency mask): not cytotoxic
# Outline: as §1
# [3] = agonist: ODN 1826 (TLR9) 0.5 ug/mL
# [4] = agonist: Pam2CSK4 (TLR2/6) 0.1 ug/mL
# [5] = agonist: Pam3CSK4 (TLR2/1) 0.1 ug/mL
# [6] = library stock concentration (final ~1000-fold dilution): 10 mM, agonist: Imiquimod (TLR7) […]
# [7] = library stock concentration (final ~1000-fold dilution): 10 mM, agonist: MPLA (TLR4) […]
smiles,measurement,setting,value
O=c1oc2cc(O)ccc2c2ccc(O)cc12 (library stock concentration (final ~1000-fold dilution): 10 mM),NF-kB SEAP reporter activity,RAW-Dual [1]; agonist: LPS (TLR4) 0.1 ug/mL,1.08
same,NF-kB SEAP reporter activity,RAW-Dual [1]; [3],0.575
same,NF-kB SEAP reporter activity,RAW-Dual [1]; [4],0.257
same,NF-kB SEAP reporter activity,RAW-Dual [1]; [5],0.455
O=c1oc2cc(O)ccc2c2ccc(O)cc12,NF-kB SEAP reporter activity,RAW-Dual [2]; [6],1.26
same,NF-kB SEAP reporter activity,RAW-Dual [2]; [7],1.58
CNC(=O)c1ccc(-c2cnc3cnc(-c4ccccc4)cn23)cc1,NF-kB SEAP reporter activity,RAW-Dual [2]; [6],1.1
same,NF-kB SEAP reporter activity,RAW-Dual [2]; [7],1.37
CNC(=O)c1ccc(-c2cnc3cnc(-c4ccccc4)cn23)cc1 (library stock concentration (final ~1000-fold dilution): 10 mM),NF-kB SEAP reporter activity,RAW-Dual [1]; agonist: LPS (TLR4) 0.1 ug/mL,1.54
same,NF-kB SEAP reporter activity,RAW-Dual [1]; [3],0.763
same,NF-kB SEAP reporter activity,RAW-Dual [1]; [4],1.22
same,NF-kB SEAP reporter activity,RAW-Dual [1]; [5],2.3
CC12CCC3c4ccc(O)cc4CC(CCCCCCCCCS(=O)CCCC(F)(F)C(F)(F)F)C3C1CCC2O (configuration not stated) (library stock concentration (final ~1000-fold dilution): 10 mM),NF-kB SEAP reporter activity,RAW-Dual [1]; agonist: LPS (TLR4) 0.1 ug/mL,0.714
same,NF-kB SEAP reporter activity,RAW-Dual [1]; [3],0.721
same,NF-kB SEAP reporter activity,RAW-Dual [1]; [4],0.634
same,NF-kB SEAP reporter activity,RAW-Dual [1]; [5],0.864
CC12CCC3c4ccc(O)cc4CC(CCCCCCCCCS(=O)CCCC(F)(F)C(F)(F)F)C3C1CCC2O (configuration not stated),NF-kB SEAP reporter activity,RAW-Dual [2]; [6],0.89
same,NF-kB SEAP reporter activity,RAW-Dual [2]; [7],0.904
CC#CC(=O)N1CCCC1c1nc(-c2ccc(C(=O)Nc3ccccn3)cc2)c2c(N)nccn12 (configuration not stated) (library stock concentration (final ~1000-fold dilution): 10 mM),NF-kB SEAP reporter activity,RAW-Dual [1]; agonist: LPS (TLR4) 0.1 ug/mL,1.09
same,NF-kB SEAP reporter activity,RAW-Dual [1]; [3],0.844
same,NF-kB SEAP reporter activity,RAW-Dual [1]; [4],0.581
same,NF-kB SEAP reporter activity,RAW-Dual [1]; [5],0.793
CC#CC(=O)N1CCCC1c1nc(-c2ccc(C(=O)Nc3ccccn3)cc2)c2c(N)nccn12 (configuration not stated),NF-kB SEAP reporter activity,RAW-Dual [2]; [6],0.862
same,NF-kB SEAP reporter activity,RAW-Dual [2]; [7],0.81
COC1OC(COS(=O)(=O)O)C(OC2OC(C(=O)O)C(OC3OC(COS(=O)(=O)O)C(OC4OC(C(=O)O)C(OC5OC(COS(=O)(=O)O)C(O)C(O)C5NS(=O)(=O)O)C(O)C4O)C(OS(=O)(=O)O)C3NS(=O)(=O)O)C(O)C2OS(=O)(=O)O)C(O)C1NS(=O)(=O)O (configuration not stated) (library stock concentration (final ~1000-fold dilution): 10 mM water),NF-kB SEAP reporter activity,RAW-Dual [1]; agonist: LPS (TLR4) 0.1 ug/mL,1.06
same,NF-kB SEAP reporter activity,RAW-Dual [1]; [3],1.3
same,NF-kB SEAP reporter activity,RAW-Dual [1]; [4],1.25
same,NF-kB SEAP reporter activity,RAW-Dual [1]; [5],1.04
COC1OC(COS(=O)(=O)O)C(OC2OC(C(=O)O)C(OC3OC(COS(=O)(=O)O)C(OC4OC(C(=O)O)C(OC5OC(COS(=O)(=O)O)C(O)C(O)C5NS(=O)(=O)O)C(O)C4O)C(OS(=O)(=O)O)C3NS(=O)(=O)O)C(O)C2OS(=O)(=O)O)C(O)C1NS(=O)(=O)O (configuration not stated),NF-kB SEAP reporter activity,"RAW-Dual [2]; library stock concentration (final ~1000-fold dilution): 10 mM water, agonist: Imiquimod (TLR7) […]",1.04
same,NF-kB SEAP reporter activity,"RAW-Dual [2]; library stock concentration (final ~1000-fold dilution): 10 mM water, agonist: MPLA (TLR4) […]",1.06
CC(C(=O)O)c1cccc(C(=O)c2ccccc2)c1 (configuration not stated) (library stock concentration (final ~1000-fold dilution): 10 mM),NF-kB SEAP reporter activity,RAW-Dual [1]; agonist: LPS (TLR4) 0.1 ug/mL,1.02
same,NF-kB SEAP reporter activity,RAW-Dual [1]; [3],1.01
same,NF-kB SEAP reporter activity,RAW-Dual [1]; [4],1.11
same,NF-kB SEAP reporter activity,RAW-Dual [1]; [5],1.19
CC(C(=O)O)c1cccc(C(=O)c2ccccc2)c1 (configuration not stated),NF-kB SEAP reporter activity,RAW-Dual [2]; [6],0.866
same,NF-kB SEAP reporter activity,RAW-Dual [2]; [7],1.05
CC(C)C(C(=O)Nc1ccc(C(=O)NO)cc1)c1ccccc1 (configuration not stated) (library stock concentration (final ~1000-fold dilution): 10 mM),NF-kB SEAP reporter activity,RAW-Dual [1]; agonist: LPS (TLR4) 0.1 ug/mL,4.76
same,NF-kB SEAP reporter activity,RAW-Dual [1]; [3],0.93
same,NF-kB SEAP reporter activity,RAW-Dual [1]; [4],1.12
same,NF-kB SEAP reporter activity,RAW-Dual [1]; [5],1.15
CC(C)C(C(=O)Nc1ccc(C(=O)NO)cc1)c1ccccc1 (configuration not stated),NF-kB SEAP reporter activity,RAW-Dual [2]; [6],0.965
same,NF-kB SEAP reporter activity,RAW-Dual [2]; [7],0.937
